# Test results as given in PubChem BioAssay (EPA / NIEHS).
# Where “and” joins values, the source holds several entries; their conditions need not be identical. Identical values can stand only once. Inconclusive results are not listed. Calls of active or inactive are those of the source. The calls were made as follows, unless noted: active = hit-call score of the fitted dose curve at least 0.9, where 1 is the maximum; inconclusive = response in the unintended direction; inactive = score below 0.9.
# What was measured:
# [1] = target: bovine Gamma-Aminobutyric Acid Type A Receptor Agonist (GABAR Agonist), GABRA1 (gene 780973) (UniProt P08219); assay: NVS_LGIC_bGABAR_Agonist: NovaScreen (NVS) Ligand-Gated Ion Channel Assay for bovine Gamma-Aminobutyric Acid Type A Receptor Agonist (GABAR Agonist) (AID 2283338)
# How it was run: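 Radioligand binding to bovine cerebellar membranes in agonist format, read by filter-based scintillation counting after 1 h. Primary screen in duplicate at 25 uM, with actives followed in concentration series. Gain of signal versus DMSO.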
# [2] = target: rat Glycine Receptor, Strychnine-sensitive (GlyRStrySens), Glra1 (gene 25674) (UniProt P07727); assay: NVS_LGIC_rGlyRStrySens: NovaScreen (NVS) Ligand-Gated Ion Channel Assay for rat Glycine Receptor, Strychnine-sensitive (GlyRStrySens) (AID 2283341)
# Protocol: (§1) NVS_LGIC_rGlyRStrySens is a biochemical, single-readout assay that uses extracted gene-proteins from Rat spinal cord membranes in a tissue-based cell-free assay. Measurements were taken 1 hour after chemical dosing in a 48-well plate.NVS_LGIC_rGlyRStrySens is one of one assay component(s) measured or calculated from the NVS_LGIC_rGlyRStrySens assay. It is designed to make measurements of radioligand binding, a form of binding reporter, as detected with scintillation counting signals by Filter-based radiodetection technology.Data from the assay component NVS_LGIC_rGlyRStrySens was analyzed into 1 assay endpoint. This assay endpoint, NVS_LGIC_rGlyRStrySens, was analyzed in the positive analysis fitting direction relative to DMSO as the negative control and baseline of activity. Using a type of binding reporter, loss-of-signal activity can be used to understand changes in the binding as they relate to the gene Glra1. Furthermore, this assay endpoint can be referred to as a primary readout, because the performed assay has only produced 1 assay endpoint. To generalize the intended target to other relatable targets, this assay endpoint is annotated to the ion channel intended target family, where the subfamily is ligand-gated ion channel.
# (§2) Binding assays used specific radioligands (tritiated, iodinated) with non-radioactive competitive displacement ligands in agonist or antagonist protocols (as indicated) and various reference compounds and inhibitors to titrate specific binding to receptors and transporters. Most enzyme assays (CYPs, kinases, phosphatases, proteases, HDACs) used recombinant protein and specific substrates (fluorescence mostly, some colorimetric and radioactive) and inhibitors, followed by a biochemical separation of substrate and product. All assays for the biochemical HTS were initially run in duplicate at a single concentration (10 uM for CYP450 assays and 25 uM for all others). […]
# [3] = target: Voltage-gated inwardly rectifying potassium channel KCNH2 (Homo sapiens) (UniProt Q12809); assay: NVS_IC_hKhERGCh: NovaScreen (NVS) Ion Channel Assay for human Potassium Channel ERG (KhERGCh) (AID 2283333)
# How it was run: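 Membranes from CHO cells expressing human ERG; displacement of radioligand measured by filtration and scintillation after 0.75 h. Single-concentration duplicate screen at 25 uM, then concentration-response for actives; DMSO baseline.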
# [4] = NVS_IC_rCaBTZCHL: NovaScreen (NVS) Ion Channel Assay for Calcium Channel, Type L, Benzothiazepine Site (CaBTZCHL) (AID 2283337)
# How it was run: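 Benzothiazepine-site binding was assessed in a tissue-derived, cell-free rat cortical membrane system. After 1.5 h exposure, radioactivity retained on filters was quantified by scintillation; positive and negative controls accompanied every plate.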
# [5] = target: rat Glutamate, MK-801 Agonist Site (GluNMDA_MK801), Grin1 (gene 24408) (UniProt P35439); assay: NVS_LGIC_rGluNMDA_MK801_Agonist: NovaScreen (NVS) Ligand-Gated Ion Channel Assay for rat Glutamate, MK-801 Agonist Site (GluNMDA_MK801) (AID 2283340)
# How it was run: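 Rat forebrain membrane preparation; MK-801-site radioligand binding read by filtration and scintillation after 1.5 h. Single-point 25 uM duplicate screen, followed by singleton concentration series to 50 uM max; DMSO baseline.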
# [6] = test system: guinea pig Histamine Receptor (H2), gene 100729734; assay: NVS_GPCR_gH2: NovaScreen (NVS) G Protein-Coupled Receptor Assay for guinea pig Histamine Receptor (H2) (AID 2283342)
# How it was run: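 Guinea pig striatal membrane preparation with specific radioligand; bound counts measured by filtration and scintillation 1 h post-dosing, DMSO as baseline. Chemicals passing a 25 uM duplicate screen were titrated to a 50 uM maximum.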
# [7] = target: Glutamate receptor ionotropic, kainate 1 (Rattus norvegicus) (UniProt P22756); assay: NVS_IC_rKAR: NovaScreen (NVS) Ion Channel Assay for rat Kainic Acid Receptors (KAR) (AID 2283334; active = hit-call score of the fitted dose curve at least 0.9, where 1 is the maximum; inactive = score below 0.9)
# Protocol: as §1, with “NVS_IC_rKAR” for “NVS_LGIC_rGlyRStrySens”, “forebrain” for “spinal cord”, “plate.NVS_IC_rKAR” for “plate.NVS_LGIC_rGlyRStrySens”, “NVS_IC_rKAR,” for “NVS_LGIC_rGlyRStrySens,”, “Grik1.” for “Glra1.”
# as §2
# [8] = target: rat Peripheral-type Benzodiazepine Receptor (PBR), Tspo (gene 24230) (UniProt P16257); assay: NVS_MP_rPBR: NovaScreen (NVS) Membrane Protein Assay for rat Peripheral-type Benzodiazepine Receptor (PBR) (AID 2283335)
# How it was run: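 Single-concentration duplicate screening at 25 uM preceded concentration-series retesting of actives. Binding of a specific radioligand to rat kidney membrane PBR was read by filtration radiodetection after 1 h, with plate-wise positive and negative controls.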
# NCBI gene 100848466 = assay: NVS_NR_bPR: NovaScreen (NVS) Nuclear Receptor Binding Assay for bovine Progextron Receptor (PR) (AID 2283343);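 as to AC50: actives lower bound radioligand signal below DMSO meaning displacement of the label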
# How it was run: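 Scintillation counts of bound radioligand were read 18 hours after chemical addition to membranes extracted from bovine uterus. Displacement was scored as loss of signal relative to DMSO controls. Screening began at 25 uM in duplicate.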
# [9] = target: Small conductance calcium-activated potassium channel protein 1 (Rattus norvegicus) (UniProt P70606); assay: NVS_IC_rKCaCh: NovaScreen (NVS) Ion Channel Assay for rat Potassium Channel, Ca2+ Act., VI (KCaCh) (AID 2283336)
# How it was run: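 Filter-based scintillation counting of radioligand bound to rat forebrain membrane preparations, measured 1 h after compound addition. Primary screen used 25 uM in duplicate, with concentration-response follow-up; signal decrease relative to DMSO marks activity.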
# Voltage-gated inwardly rectifying potassium channel KCNH2 (Homo sapiens), sequence (Q12809 whole entry, looked up): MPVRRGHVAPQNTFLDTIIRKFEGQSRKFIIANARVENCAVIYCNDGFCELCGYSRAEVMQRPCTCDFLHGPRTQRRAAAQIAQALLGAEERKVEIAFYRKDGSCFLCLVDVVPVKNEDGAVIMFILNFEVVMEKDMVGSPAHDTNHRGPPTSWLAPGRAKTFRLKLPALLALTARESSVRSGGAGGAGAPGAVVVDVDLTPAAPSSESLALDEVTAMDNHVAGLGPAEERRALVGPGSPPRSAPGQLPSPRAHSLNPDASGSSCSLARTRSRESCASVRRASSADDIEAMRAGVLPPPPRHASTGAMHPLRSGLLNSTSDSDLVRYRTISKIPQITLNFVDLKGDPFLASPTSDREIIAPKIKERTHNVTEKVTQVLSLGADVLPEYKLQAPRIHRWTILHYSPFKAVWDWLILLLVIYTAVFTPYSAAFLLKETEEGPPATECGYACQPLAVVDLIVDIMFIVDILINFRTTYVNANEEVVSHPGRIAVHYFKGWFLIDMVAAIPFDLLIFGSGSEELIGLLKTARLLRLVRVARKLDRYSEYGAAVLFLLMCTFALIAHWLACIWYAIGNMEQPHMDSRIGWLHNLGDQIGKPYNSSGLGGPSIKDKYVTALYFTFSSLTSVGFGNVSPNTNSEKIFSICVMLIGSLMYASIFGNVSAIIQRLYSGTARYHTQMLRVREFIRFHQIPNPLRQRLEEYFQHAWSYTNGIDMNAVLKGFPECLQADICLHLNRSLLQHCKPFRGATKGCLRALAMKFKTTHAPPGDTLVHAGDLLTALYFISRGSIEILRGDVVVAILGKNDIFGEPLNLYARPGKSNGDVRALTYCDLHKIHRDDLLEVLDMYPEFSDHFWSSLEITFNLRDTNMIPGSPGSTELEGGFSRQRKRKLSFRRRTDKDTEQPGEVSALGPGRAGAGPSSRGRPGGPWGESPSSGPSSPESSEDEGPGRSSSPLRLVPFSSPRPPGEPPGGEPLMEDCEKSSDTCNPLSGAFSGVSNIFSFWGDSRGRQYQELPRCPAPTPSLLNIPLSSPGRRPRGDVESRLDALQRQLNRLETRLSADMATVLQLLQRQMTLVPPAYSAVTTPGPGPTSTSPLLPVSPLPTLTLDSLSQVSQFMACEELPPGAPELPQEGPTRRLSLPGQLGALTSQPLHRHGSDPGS
# rat Peripheral-type Benzodiazepine Receptor (PBR), Tspo (gene 24230), sequence (P16257 whole entry, looked up): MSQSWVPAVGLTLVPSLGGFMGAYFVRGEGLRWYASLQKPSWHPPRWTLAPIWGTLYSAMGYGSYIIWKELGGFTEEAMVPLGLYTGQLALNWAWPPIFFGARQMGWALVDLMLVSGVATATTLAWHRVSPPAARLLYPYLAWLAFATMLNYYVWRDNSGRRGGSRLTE
# Small conductance calcium-activated potassium channel protein 1 (Rattus norvegicus), sequence (P70606 whole entry, looked up): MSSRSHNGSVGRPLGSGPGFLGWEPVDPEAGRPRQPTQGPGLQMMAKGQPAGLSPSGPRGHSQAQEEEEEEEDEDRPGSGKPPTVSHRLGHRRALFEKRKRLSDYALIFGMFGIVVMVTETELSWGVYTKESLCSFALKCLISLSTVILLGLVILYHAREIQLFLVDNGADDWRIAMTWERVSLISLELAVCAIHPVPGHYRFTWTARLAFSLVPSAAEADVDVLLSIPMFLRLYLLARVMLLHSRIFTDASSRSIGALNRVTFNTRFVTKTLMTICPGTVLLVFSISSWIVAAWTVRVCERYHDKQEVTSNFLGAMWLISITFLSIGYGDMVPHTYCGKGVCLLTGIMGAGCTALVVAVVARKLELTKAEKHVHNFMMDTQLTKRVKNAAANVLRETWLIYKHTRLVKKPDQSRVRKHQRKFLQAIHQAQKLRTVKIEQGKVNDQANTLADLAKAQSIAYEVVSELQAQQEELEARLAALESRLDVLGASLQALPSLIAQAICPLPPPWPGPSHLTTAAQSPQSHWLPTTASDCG
# Glutamate receptor ionotropic, kainate 1 (Rattus norvegicus), sequence (P22756 whole entry, looked up): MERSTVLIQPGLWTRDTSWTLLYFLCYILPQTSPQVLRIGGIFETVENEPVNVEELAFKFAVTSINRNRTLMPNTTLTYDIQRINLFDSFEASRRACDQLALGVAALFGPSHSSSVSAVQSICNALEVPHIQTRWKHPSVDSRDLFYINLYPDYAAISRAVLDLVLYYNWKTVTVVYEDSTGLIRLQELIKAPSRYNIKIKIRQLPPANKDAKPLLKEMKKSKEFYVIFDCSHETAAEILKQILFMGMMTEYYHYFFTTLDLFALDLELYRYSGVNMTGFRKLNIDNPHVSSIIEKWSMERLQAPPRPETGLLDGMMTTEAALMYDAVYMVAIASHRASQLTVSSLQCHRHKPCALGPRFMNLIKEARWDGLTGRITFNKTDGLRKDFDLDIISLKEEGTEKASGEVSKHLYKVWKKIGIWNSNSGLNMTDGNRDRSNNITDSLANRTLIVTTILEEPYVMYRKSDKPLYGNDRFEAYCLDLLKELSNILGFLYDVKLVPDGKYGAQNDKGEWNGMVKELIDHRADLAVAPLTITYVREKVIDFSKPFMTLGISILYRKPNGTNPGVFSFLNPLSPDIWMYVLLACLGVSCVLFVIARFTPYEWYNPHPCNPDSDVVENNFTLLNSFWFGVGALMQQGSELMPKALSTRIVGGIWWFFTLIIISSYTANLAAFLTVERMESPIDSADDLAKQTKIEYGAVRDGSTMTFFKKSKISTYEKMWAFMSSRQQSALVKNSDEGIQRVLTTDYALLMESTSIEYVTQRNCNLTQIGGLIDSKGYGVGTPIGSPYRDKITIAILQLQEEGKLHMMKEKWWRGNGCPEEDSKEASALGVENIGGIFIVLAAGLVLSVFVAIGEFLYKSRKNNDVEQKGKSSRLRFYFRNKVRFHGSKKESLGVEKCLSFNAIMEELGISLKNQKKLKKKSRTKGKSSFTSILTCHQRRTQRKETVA
# bovine Gamma-Aminobutyric Acid Type A Receptor Agonist (GABAR Agonist), GABRA1 (gene 780973), sequence (P08219 whole entry, looked up): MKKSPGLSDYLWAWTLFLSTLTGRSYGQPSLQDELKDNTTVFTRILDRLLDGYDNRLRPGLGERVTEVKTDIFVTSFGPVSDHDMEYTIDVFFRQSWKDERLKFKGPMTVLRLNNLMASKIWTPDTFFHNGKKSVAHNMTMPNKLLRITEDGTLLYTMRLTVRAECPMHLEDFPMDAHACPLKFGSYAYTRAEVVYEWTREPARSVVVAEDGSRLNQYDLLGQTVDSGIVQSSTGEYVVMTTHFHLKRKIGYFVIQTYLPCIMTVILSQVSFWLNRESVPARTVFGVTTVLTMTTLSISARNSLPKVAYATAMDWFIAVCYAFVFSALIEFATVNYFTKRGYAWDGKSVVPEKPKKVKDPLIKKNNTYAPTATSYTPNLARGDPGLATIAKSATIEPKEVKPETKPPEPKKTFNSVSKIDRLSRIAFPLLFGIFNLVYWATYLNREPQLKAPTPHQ
# rat Glycine Receptor, Strychnine-sensitive (GlyRStrySens), Glra1 (gene 25674), sequence (P07727 whole entry, looked up): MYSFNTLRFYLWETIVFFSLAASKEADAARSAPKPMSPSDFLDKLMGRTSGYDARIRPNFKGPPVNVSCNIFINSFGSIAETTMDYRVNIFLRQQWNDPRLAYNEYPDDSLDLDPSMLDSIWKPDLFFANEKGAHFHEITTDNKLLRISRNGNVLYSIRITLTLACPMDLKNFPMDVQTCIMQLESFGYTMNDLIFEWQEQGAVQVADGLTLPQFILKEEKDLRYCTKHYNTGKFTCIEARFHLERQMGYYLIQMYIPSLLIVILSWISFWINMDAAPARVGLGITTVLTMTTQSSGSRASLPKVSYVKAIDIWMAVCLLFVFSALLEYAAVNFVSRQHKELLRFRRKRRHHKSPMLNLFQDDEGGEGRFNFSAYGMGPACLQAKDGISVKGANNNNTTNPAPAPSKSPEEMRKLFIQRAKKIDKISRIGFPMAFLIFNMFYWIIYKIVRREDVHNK
smiles,measurement,setting,value
CC(C)(c1cc(Br)c(O)c(Br)c1)c1cc(Br)c(O)c(Br)c1,AC50,[1],44.4 µM (active)
O=C(O)Cc1cc(I)c(Oc2ccc(O)c(I)c2)c(I)c1,outcome,[2],inactive
COc1cc(C(=O)NC2CCN(C)CC2)ccc1Nc1ncc2c(n1)N(C1CCCC1)CC(F)(F)C(=O)N2C,AC50,[3],5.1 µM (active)
same,AC50,[4],10.8 µM (active)
same,AC50,[5],15.9 µM (active)
same,AC50,[6],4.77 µM (active)
Cc1ccc(C(C)C)cc1,outcome,[1],inactive
O=c1[nH]sc2ccccc12,outcome,[7],inactive
O=c1c(-c2ccc(O)cc2)coc2cc(O)cc(O)c12,outcome,[8],inactive
C[C@]12CC[C@@H]3c4ccc(O)cc4CC[C@H]3[C@@H]1CC[C@H]2O,AC50,NCBI gene 100848466,0.0988 µM (active)
O=C1c2ccccc2C(=O)N1CCc1noc(-c2ccc(CN3CCCCCC3)s2)n1,outcome,[8],inactive
same,AC50,[4],7.22 µM (active)
same,AC50,[6],8.06 µM (active)
CN(C[C@@H](CC[N+]12CCC(C3CCCCC3)(CC1)CC2)c1ccc(Cl)c(Cl)c1)C(=O)c1cc(C(F)(F)F)cc(C(F)(F)F)c1,AC50,[8],2.4 µM (active)
same,AC50,[4],1.48 µM (active)
same,AC50,NCBI gene 100848466,41.5 µM (active)
NCc1cccc(C2CCN(C(=O)c3ccc(C#Cc4ccccc4F)o3)CC2)c1,AC50,[3],6.03 µM (active)
same,outcome,[8],inactive
same,AC50,[4],2.9 µM (active)
same,AC50,[5],39.9 µM (active)
same,outcome,[2],inactive
same,AC50,[6],12 µM (active)
Cc1ccc2oc(CN(Cc3ccccc3)C(=O)Nc3c(F)cc(F)cc3F)c(-c3ccc(Cl)cc3)c2c1,AC50,[8],4.2 µM (active)
same,outcome,NCBI gene 100848466,inactive
CN(C)C(=O)C1(N2CCCCC2)CCN(CC[C@@]2(c3ccc(Cl)c(Cl)c3)CN(C(=O)c3ccccc3)CCO2)CC1,AC50,[3],8.74 µM (active)
same,outcome,[9],inactive
same,AC50,[4],0.27 µM (active)
same,outcome,[5],inactive
same,AC50,[6],1.08 µM (active)
CCCC(=O)OCCC(C)C,outcome,[7],inactive
CN(C)c1ccc(C(=C2C=CC(=[N+](C)C)C=C2)c2ccc(N(C)C)cc2)cc1,AC50,[3],5.33 µM (active)
same,AC50,[8],5.36 µM (active)
same,AC50,[4],5.44 µM (active)
same,AC50,[6],0.827 µM (active)
same,AC50,NCBI gene 100848466,4.43 µM (active)
CCCCOC(=O)c1ccc(O)cc1,AC50,[8],3 µM (active) and 25 µM (active)
same,outcome,NCBI gene 100848466,inactive
CCN(Cc1cccnc1)C(=O)c1cccc(Cl)c1[C@]1(C)C(=O)N(Cc2ccc(OC)cc2OC)c2ccc(Cl)cc21,AC50,[8],1.69 µM (active)
same,outcome,[9],inactive
same,AC50,[4],12.6 µM (active)
same,AC50,[6],1.12 µM (active)
same,AC50,NCBI gene 100848466,2.77 µM (active)
COc1cccc([C@H](O)C2CCN(CCc3ccc(F)cc3)CC2)c1OC,AC50,[4],1.35 µM (active)
same,AC50,[6],13.1 µM (active)
